Reference: PubChem BioAssay (Tox21)
Where “and” joins values, the source holds several entries; their conditions need not be identical. Equal values may be shown once. Inconclusive results are not listed. Where a call stands in place of a potency, no number is given. Some structures have more than one record in an assay (separate samples or runs), and their calls can disagree. Calls of active or inactive are those of the source. Unless noted, calls come from the whole dose curve; as a rule, active = well fitted curve in the direction sought with a large enough effect in the repeat runs; inconclusive = weak or mixed curves; inactive = no such curve, though single readings can be large; an effect the other way counts as inactive or inconclusive.

Experiments:
[1] = qHTS assay to identify small molecule antagonists of the estrogen related receptor (ERR) signaling pathway from Tox21 library - cell viability counter screen (AID 1224834); note: nearly all actives have a fitted effect of over 30% in size
How it was run: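 In this quantitative HTS format, ERR cells receive compounds in DMSO and are incubated for 17.5 h at 37 C. Live-cell protease activity is then detected with CellTiter-Fluor.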

[2] = molecular target: Luciferin 4-monooxygenase (Photinus pyralis) (UniProt P08659); test: qHTS assay to identify small molecule inhibitors of firefly luciferase (AID 1224835); note: nearly all actives have a fitted effect of over 25% in size; note: potency is the fitted concentration of half-maximal effect
How it was run: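 Biochemical qHTS: compounds run as interplate titrations against purified firefly enzyme, with D-luciferin and ATP each at its KM concentration. Light output recorded by CCD imaging.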

[3] = qHTS assay to identify small molecule agonists of the constitutive androstane receptor (CAR) signaling pathway - cell viability counter screen (AID 1224836); note: series mostly up to about 92 µM; nearly all actives have a fitted effect of over 45% in size
How it was run: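 Cells were seeded and incubated 4 hrs. Compounds were added across 15 concentrations together with PK11195 at 0.75 uM final. Plates were incubated 23 hrs at 37 C. CellTiter-Fluor was added and fluorescence measured.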

[4] = qHTS assay to identify small molecule antagonists of the constitutive androstane receptor (CAR) signaling pathway - cell viability counter screen (AID 1224837); note: series mostly up to about 92 µM; nearly all actives have a fitted effect of over 45% in size
How it was run: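 In quantitative HTS format, compounds at 15 concentrations were applied to HepG2 cells double-transfected with hCAR and CYP2B6-2.2kb under 50 nM CITCO stimulation; live-cell protease activity was read after 23 hr via CellTiter-Fluor.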

[5] = molecular target: Nuclear receptor subfamily 1 group I member 3 (Homo sapiens) (UniProt Q14994); test: qHTS assay to identify small molecule antagonists of the constitutive androstane receptor (CAR) signaling pathway (AID 1224838); note: nearly all actives have a fitted effect of over 40% in size
How it was run: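 CITCO-stimulated (50 nM final) HepG2 cells stably transfected with hCAR and CYP2B6-2.2kb luciferase were exposed to compounds at 15 concentrations for 24 h at 37 C/5% CO2. A luciferase reagent was added and luminescence recorded after 30 min.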

[6] = molecular target: Nuclear receptor subfamily 1 group I member 3 (Homo sapiens) (UniProt Q14994); test: qHTS assay to identify small molecule agonists of the constitutive androstane receptor (CAR) signaling pathway (AID 1224839); note: nearly all actives have a fitted effect of over 15% in size; note: potency is the fitted concentration of half-maximal effect
How it was run: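 Cells were plated and incubated 4 hrs, then dosed with compounds at 15 concentrations. PK11195 was added to 0.75 uM final. After 24 hrs at 37 C, luciferase luminescence was measured.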

[7] = qHTS assay to identify small molecule antagonists of the estrogen related receptor signaling pathway with the pleiotropic PPARgamma coactivator (PGC) from Tox21 10K library - cell viability counter screen (AID 1224840; active = well fitted cell-killing curve with a large enough effect in the repeat runs, not every such curve was filed as active; note: nearly all actives have a fitted effect of over 40% in size)
How it was run: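 Viability counter screen, PGC/ERR cells: 17.5 h compound exposure at 37 C, CellTiter-Fluor fluorescence endpoint.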

[8] = qHTS assay to identify small molecule antagonists of the estrogen related receptor signaling pathway with the pleiotropic PPARgamma coactivator (PGC) from Tox21 10K library (AID 1224841; call rule not given here; note: series mostly up to about 92 µM; actives are mostly falling curves and most rising ones were filed inactive; nearly all actives have a fitted effect of over 50% in size)
How it was run: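 In the PGC/ERR line, DMSO solutions of test chemicals are pin-delivered to 2,000 cells/well six hours after dispensing. Following eighteen hours' incubation, One-Glo reagent is added and luminescence recorded.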

[9] = qHTS assay to identify small molecule agonists of the estrogen related receptor signaling pathway with the pleiotropic PPARgamma coactivator (PGC) from Tox21 10K library (AID 1224842); note: nearly all actives have a fitted effect of over 15% in size
How it was run: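 PGC/ERR reporter cell line, 2,000 cells per well, incubated 6 h at 37 C before 23 nL compound in DMSO was added. After 18 h at 37 C, One-Glo luminescence read following 30 min at room temperature.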

[10] = molecular target: Thyrotropin receptor (Homo sapiens) (UniProt P16473); test: qHTS assay to identify small molecule agonists of the thyroid stimulating hormone receptor (TSHR) signaling pathway (AID 1224843; calls by dose curve; note: nearly all actives have a fitted effect of over 45% in size)
How it was run: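 HEK293/TSHR, 800 cells/well; cpd 30 min RT; add cAMP-d2 + anti-cAMP-cryptate, 1 h RT; fluorescence read on plate reader. 15-pt titration, n=3.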

Sequence of Thyrotropin receptor (Homo sapiens) (P16473 whole entry, looked up): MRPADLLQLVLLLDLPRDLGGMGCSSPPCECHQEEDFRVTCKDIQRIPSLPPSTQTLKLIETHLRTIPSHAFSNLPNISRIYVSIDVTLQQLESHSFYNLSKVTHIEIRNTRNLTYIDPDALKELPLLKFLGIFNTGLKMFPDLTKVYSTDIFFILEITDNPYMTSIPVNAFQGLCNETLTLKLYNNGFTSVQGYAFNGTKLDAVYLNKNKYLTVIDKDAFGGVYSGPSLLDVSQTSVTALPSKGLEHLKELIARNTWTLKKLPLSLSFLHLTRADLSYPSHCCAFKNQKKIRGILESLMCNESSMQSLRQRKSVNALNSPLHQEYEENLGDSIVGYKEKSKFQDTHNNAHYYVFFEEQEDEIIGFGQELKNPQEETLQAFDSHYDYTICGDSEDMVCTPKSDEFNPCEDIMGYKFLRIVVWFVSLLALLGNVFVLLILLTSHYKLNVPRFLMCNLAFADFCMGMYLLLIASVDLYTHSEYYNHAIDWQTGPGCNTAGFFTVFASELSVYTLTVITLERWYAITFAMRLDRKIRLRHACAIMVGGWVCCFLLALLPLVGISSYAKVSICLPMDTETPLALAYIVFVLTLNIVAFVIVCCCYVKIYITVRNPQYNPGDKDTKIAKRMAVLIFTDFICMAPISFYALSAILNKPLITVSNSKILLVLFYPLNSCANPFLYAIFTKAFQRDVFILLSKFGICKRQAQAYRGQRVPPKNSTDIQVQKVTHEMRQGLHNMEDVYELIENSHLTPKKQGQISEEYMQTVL
Sequence of Luciferin 4-monooxygenase (Photinus pyralis) (P08659 whole entry, looked up): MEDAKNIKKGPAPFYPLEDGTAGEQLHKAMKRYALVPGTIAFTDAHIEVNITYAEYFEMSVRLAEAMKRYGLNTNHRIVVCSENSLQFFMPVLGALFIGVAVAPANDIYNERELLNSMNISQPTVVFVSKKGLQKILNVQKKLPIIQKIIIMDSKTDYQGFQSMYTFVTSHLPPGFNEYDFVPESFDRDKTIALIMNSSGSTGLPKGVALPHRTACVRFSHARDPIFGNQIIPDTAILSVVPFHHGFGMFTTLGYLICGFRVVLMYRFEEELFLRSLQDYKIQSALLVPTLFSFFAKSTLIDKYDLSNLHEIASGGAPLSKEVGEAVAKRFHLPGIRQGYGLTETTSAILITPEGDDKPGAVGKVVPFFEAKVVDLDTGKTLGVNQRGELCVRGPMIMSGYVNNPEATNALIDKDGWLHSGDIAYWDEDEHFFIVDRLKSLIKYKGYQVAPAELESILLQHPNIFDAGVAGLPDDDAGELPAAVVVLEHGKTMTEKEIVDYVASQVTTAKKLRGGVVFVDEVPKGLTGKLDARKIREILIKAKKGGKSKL
Sequence of Nuclear receptor subfamily 1 group I member 3 (Homo sapiens) (Q14994 whole entry, looked up): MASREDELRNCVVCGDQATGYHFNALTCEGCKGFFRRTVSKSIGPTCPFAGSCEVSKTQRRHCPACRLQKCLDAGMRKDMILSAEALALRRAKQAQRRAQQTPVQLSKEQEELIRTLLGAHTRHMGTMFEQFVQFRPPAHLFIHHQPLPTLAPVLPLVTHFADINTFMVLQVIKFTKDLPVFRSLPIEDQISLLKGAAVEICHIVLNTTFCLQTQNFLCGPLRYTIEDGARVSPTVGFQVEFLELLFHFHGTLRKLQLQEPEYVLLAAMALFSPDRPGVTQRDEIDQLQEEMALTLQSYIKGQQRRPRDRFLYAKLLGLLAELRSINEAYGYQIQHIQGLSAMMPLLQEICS

BrCCc1ccccc1
Potency [1]: inactive | Potency [2]: inactive | Potency [3]: inactive | Potency [4]: inactive | Potency [5]: inactive | Potency [6]: inactive | Potency [7]: inactive | Potency [8]: inactive | Potency [9]: inactive | Potency [10]: inactive

[P]#[In]
Potency [1]: inactive | Potency [2]: inactive | Potency [3]: inactive | Potency [4]: inactive | Potency [5]: inactive | Potency [6]: inactive | Potency [7]: inactive | Potency [8]: inactive | Potency [9]: inactive | Potency [10]: inactive

NC(=O)CS(=O)C(c1ccccc1)c1ccccc1 (configuration not stated)
Potency [1]: inactive | Potency [2]: inactive | Potency [3]: inactive | Potency [4]: inactive | Potency [5]: inactive | Potency [6]: inactive | Potency [7]: inactive | Potency [8]: inactive | Potency [9]: inactive | Potency [10]: inactive

ClC(Cl)(Cl)Cl
Potency [1]: inactive | Potency [2]: inactive | Potency [3]: inactive | Potency [4]: inactive | Potency [5]: inactive | Potency [6]: inactive | Potency [7]: inactive | Potency [8]: inactive | Potency [9]: inactive | Potency [10]: inactive

CCC(C(N)=O)N1CCCC1=O (configuration not stated)
Potency [1]: inactive | Potency [2]: inactive | Potency [3]: inactive | Potency [4]: inactive | Potency [5]: inactive | Potency [6]: inactive | Potency [7]: inactive | Potency [10]: inactive

CCN(CCO)CCn1c(Cc2ccccc2)nc2c1c(=O)n(C)c(=O)n2C
Potency [1]: inactive | Potency [2]: inactive | Potency [3]: inactive | Potency [4]: inactive | Potency [5]: inactive | Potency [6]: inactive | Potency [7]: inactive | Potency [8]: inactive | Potency [9]: inactive | Potency [10]: inactive

CCC(C)(C#N)N=NC(C)(C#N)CC (configuration not stated)
Potency [1]: inactive | Potency [2]: inactive | Potency [3]: inactive | Potency [4]: inactive | Potency [5]: inactive | Potency [6]: inactive | Potency [7]: inactive | Potency [8]: inactive | Potency [9]: inactive | Potency [10]: inactive

O=C(O)C(Br)(Br)Br
Potency [1]: inactive | Potency [2]: inactive | Potency [3]: inactive | Potency [4]: inactive | Potency [5]: inactive | Potency [6]: inactive | Potency [7]: inactive | Potency [8]: inactive | Potency [9]: inactive | Potency [10]: inactive

CS(=O)(=O)c1ccc(C(=O)C2C(=O)CCCC2=O)c(Cl)c1COCC(F)(F)F
Potency [1]: inactive | Potency [2]: inactive | Potency [3]: inactive | Potency [4]: inactive | Potency [5]: inactive | Potency [6]: inactive | Potency [7]: inactive | Potency [8]: inactive | Potency [9]: inactive | Potency [10]: inactive

O=S1(=O)OCCO1
Potency [1]: inactive | Potency [2]: inactive | Potency [3]: inactive | Potency [4]: inactive | Potency [5]: inactive | Potency [6]: inactive | Potency [7]: inactive | Potency [8]: inactive | Potency [9]: inactive | Potency [10]: inactive

O=C(Cl)CCl
Potency [1]: inactive | Potency [2]: inactive | Potency [3]: inactive | Potency [4]: inactive | Potency [5]: inactive | Potency [6]: inactive | Potency [7]: inactive | Potency [10]: inactive

Nc1c(Cl)c(F)nc(OCC(=O)O)c1Cl
Potency [1]: inactive | Potency [2]: inactive | Potency [3]: inactive | Potency [4]: inactive | Potency [5]: inactive | Potency [6]: inactive | Potency [7]: inactive | Potency [8]: inactive | Potency [9]: inactive | Potency [10]: inactive

COc1cc(CCN)cc(OC)c1OC
Potency [1]: inactive | Potency [2]: inactive | Potency [3]: inactive | Potency [4]: inactive | Potency [5]: inactive | Potency [6]: inactive | Potency [7]: inactive | Potency [10]: inactive

COc1ccc2c(C(=O)c3ccc(Cl)cc3)c(C)n(CC(=O)O)c2c1
Potency [1]: inactive | Potency [2]: inactive | Potency [3]: inactive | Potency [4]: inactive | Potency [6]: inactive | Potency [7]: inactive

CC(C)(C)c1cc(O)ccc1O
Potency [1]: inactive | Potency [2]: 71 µM (active) and inactive | Potency [3]: inactive | Potency [4]: inactive | Potency [6]: 54.5 µM (active) and 61.1 µM (active) | Potency [7]: inactive

CCOC(=O)CCl
Potency [1]: inactive | Potency [2]: inactive | Potency [3]: inactive | Potency [4]: inactive | Potency [5]: inactive | Potency [6]: inactive | Potency [7]: inactive | Potency [10]: inactive

CCC(=O)OC1(c2ccccc2)CCN(C)CC1
Potency [1]: inactive | Potency [2]: inactive | Potency [3]: inactive | Potency [4]: inactive | Potency [5]: inactive | Potency [6]: inactive | Potency [7]: inactive | Potency [10]: inactive

Cc1cccc2sc3nncn3c12
Potency [1]: inactive | Potency [2]: inactive | Potency [3]: inactive | Potency [4]: inactive | Potency [5]: inactive | Potency [7]: inactive | Potency [10]: inactive

C1CN2CCC1CC2
Potency [1]: inactive | Potency [2]: inactive | Potency [3]: inactive | Potency [4]: inactive | Potency [5]: inactive | Potency [6]: inactive | Potency [7]: inactive | Potency [10]: inactive

ClCCCCl
Potency [1]: inactive | Potency [2]: inactive | Potency [3]: inactive | Potency [4]: inactive | Potency [5]: inactive | Potency [6]: inactive | Potency [7]: inactive | Potency [10]: inactive

COC(=O)c1ccc(CBr)cc1
Potency [1]: inactive | Potency [2]: inactive | Potency [3]: inactive | Potency [4]: inactive | Potency [5]: inactive | Potency [6]: 31 µM (active) | Potency [7]: inactive | Potency [10]: inactive

CCOC(=O)C(Cl)Cc1cc(-n2nc(C)n(C(F)F)c2=O)c(F)cc1Cl (configuration not stated)
Potency [1]: inactive | Potency [2]: inactive | Potency [3]: inactive | Potency [4]: inactive | Potency [5]: inactive | Potency [7]: inactive

CCOP(=S)(OCC)Oc1ccc(Cl)cc1Cl
Potency [1]: inactive | Potency [2]: inactive | Potency [3]: inactive | Potency [4]: inactive | Potency [5]: inactive | Potency [6]: 27.3 µM (active) | Potency [7]: inactive | Potency [10]: inactive

CCNc1nc(Cl)nc(NC(C)(C)C)n1
Potency [1]: inactive | Potency [2]: inactive | Potency [3]: inactive | Potency [4]: inactive | Potency [5]: inactive | Potency [7]: inactive

CC1=C2[C@H]3OC(=O)[C@@H](C)[C@@H]3CC[C@@]2(C)C=CC1=O
Potency [1]: inactive | Potency [2]: inactive | Potency [3]: inactive | Potency [4]: inactive | Potency [5]: inactive | Potency [7]: inactive | Potency [8]: inactive | Potency [9]: inactive

[O-][Br+2]([O-])O
Potency [1]: inactive | Potency [2]: inactive | Potency [3]: inactive | Potency [4]: inactive | Potency [5]: inactive | Potency [6]: inactive | Potency [7]: inactive | Potency [10]: inactive

CC(C)(C)C(=O)Cl
Potency [1]: inactive | Potency [2]: inactive | Potency [3]: inactive | Potency [4]: inactive | Potency [5]: inactive | Potency [6]: inactive | Potency [7]: inactive | Potency [10]: inactive

C=C1C[C@@H]2[C@H](CC[C@]3(C)C(=O)CC[C@@H]23)[C@@]2(C)C=CC(=O)C=C12
Potency [1]: inactive | Potency [2]: inactive | Potency [3]: inactive | Potency [4]: inactive | Potency [5]: inactive | Potency [7]: inactive | Potency [8]: inactive | Potency [9]: inactive | Potency [10]: inactive

CC(Cc1ccccc1)NCCCCl (configuration not stated)
Potency [1]: inactive | Potency [2]: inactive | Potency [3]: inactive | Potency [4]: inactive | Potency [5]: inactive | Potency [6]: inactive | Potency [7]: inactive | Potency [10]: inactive

CS(=O)(=O)Cl
Potency [1]: inactive | Potency [2]: inactive | Potency [3]: inactive | Potency [4]: inactive | Potency [5]: inactive | Potency [6]: inactive | Potency [7]: inactive | Potency [10]: inactive
